APOBEC3G inh – APOBEC3G DNA deaminase inhibitors, primary screen, biochemical, fluorescence, single-stranded DNA substrate, uHTS | DNA dC->dU-editing enzyme APOBEC-3G (Homo sapiens), Q9HC16 | AID 493012, 2011 | inhibition, % at 20 µM | actives 0.28% (n = 330,000) | recombinant A3G, ssDNA deamination FAM/TAMRA fluorescence;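 active = inhibition of at least 40% at 20 µM, with no more than 30% in the related APOBEC3A deaminase screen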;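 also: plate controls were DMSO wells with A3G for no effect and wells lacking A3G enzyme for full effect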
CendR NRP1 mod – modulators of CendR peptide binding to NRP-1, primary screen, biochemical, fluorescence polarization, uHTS; actives 0.85% (n = 360,000); Neuropilin-1 (Homo sapiens), O14786; inhibition, % at 25 µM; FAM-RPARPAR peptide binding to NRP-1;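 active = inhibition or corrected inhibition above about 18%, plus a signal ratio from 0.5 to 1.5, limit read from the data, passing the limit was not always enough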
M18AAP inhibitor – PfM18AAP inhibitors, malaria aminopeptidase, primary screen, biochemical, QFRET, recombinant enzyme. inhibition, % at 7.35 µM. H-Glu-NHMec fluorogenic cleavage. M18 aspartyl aminopeptidase (Plasmodium falciparum 3D7). actives 1.2% (n = 290,000);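 active = inhibition above the campaign mean inhibition over all tested compounds plus 3 SD, cut at about 28% in these data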;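 also: 0% = plate median of test compound wells and 100% = 2 mM ZnCl2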
ALR H2O2 inh – inhibitors of human ALR sulfhydryl oxidase, primary screen, biochemical, H2O2 detection, HRP-luminol luminescence, single point; FAD-linked sulfhydryl oxidase ALR (Homo sapiens), P55789; purified ALR, DTT oxidation; inhibition, % (test concentration not listed); actives 3.8% (n = 290,000);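 active = mean replicate inhibition above about 79%, with every replicate also reaching it, limit read from the data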
Target sequence (P55789 whole entry, looked up): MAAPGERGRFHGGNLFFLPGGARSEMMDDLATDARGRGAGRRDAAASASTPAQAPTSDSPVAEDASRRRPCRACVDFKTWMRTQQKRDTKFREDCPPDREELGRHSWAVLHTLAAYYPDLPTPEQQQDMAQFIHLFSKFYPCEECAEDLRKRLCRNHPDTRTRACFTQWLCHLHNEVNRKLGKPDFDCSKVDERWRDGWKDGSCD
CR mimetic SO – reduction of superoxide in aged yeast, primary screen, HTS; actives 0.18% (n = 330,000); S. cerevisiae aged cells, superoxide DHE fluorescence; active compounds read low; superoxide response (% of plate mean), % at 10 µM;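 active = superoxide response under a set limit, about three screen SD below normal, cut at about 65% in these data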;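 also: yeast aged for seven days with compound at 30 °C before DHE staining; 100% = average MFI of all compound-treated wells on the plate with controls excluded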
A3A deaminase – APOBEC3A ssDNA deaminase inhibitors, primary screen, selectivity assay for APOBEC3G inhibitor project, biochemical, FAM/TAMRA oligo cleavage fluorescence; recombinant A3A, FAM/TAMRA ssDNA deamination fluorescence; DNA dC->dU-editing enzyme APOBEC-3A (Homo sapiens), P31941; inhibition, % at 20 µM; actives 0.41% (n = 330,000);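 active = at least 40% inhibition at 20 µM here, with at most 30% in a related deaminase screen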;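 also: plate controls were A3A with DMSO for no effect and wells lacking A3A enzyme for full effect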
Target sequence (P31941 whole entry, looked up): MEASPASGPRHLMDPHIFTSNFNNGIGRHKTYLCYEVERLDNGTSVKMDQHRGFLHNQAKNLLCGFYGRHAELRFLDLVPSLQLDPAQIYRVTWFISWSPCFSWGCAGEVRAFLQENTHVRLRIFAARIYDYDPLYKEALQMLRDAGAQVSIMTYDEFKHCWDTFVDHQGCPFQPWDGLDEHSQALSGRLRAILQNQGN
An asterisk follows results filed as active; . = no result shown. Sampled rows, rich in hits. Any-hit rate of the full collection: about 5.2%.

SMILES | APOBEC3G inh | CendR NRP1 mod | M18AAP inhibitor | ALR H2O2 inh | CR mimetic SO | A3A deaminase
COc1cc(OC)cc(C(=O)Nc2nc(CC(=O)NCc3ccc(F)cc3)cs2)c1 | -10 | -3 | . | -4 | 100 | -4
Cc1cc(C(=O)Nc2ncn[nH]2)ccc1[N+](=O)[O-] | -7 | 12 | 30* | -7 | 109 | 3
COc1ccccc1NC(=O)CSc1nc(O)cc(=O)[nH]1 | -5 | -2 | -6 | 98* | 92 | -2
CCCS(=O)(=O)N1CCC(Cc2ccc(OC)cc2)(C(=O)OCC)CC1 | -10 | 39* | 0 | -3 | 98 | -2
Cc1cc(C)nc(-n2nc(C)cc2Nc2ccccc2)n1 | 8 | 2 | -1 | 98* | 92 | 8
O=C(NNc1ccccc1)C(=O)NNS(=O)(=O)c1ccc([N+](=O)[O-])cc1 | -7 | 8 | 5 | 98* | 128 | -3
N#C/C(=C\c1ccccc1OCC(=O)O)c1nc2ccccc2[nH]1 | -3 | -11 | 0 | 98* | 98 | 3
CCC1C(=O)N=C(SCC(=O)Nc2cccc3ccccc23)NC1=O (stereo not drawn) | -7 | -8 | -2 | 99* | 82 | -3
COc1ccccc1/C=C/C=N/n1c(-c2ccco2)n[nH]c1=S | 16 | -7 | 17 | -7 | 91 | -5
Cc1ccc(C(=O)c2c(NC(=O)c3cccnc3)sc3c2CCCC3)cc1 | -4 | -9 | 1 | 95* | 119 | 0
CC(C)=NNc1cc([N+](=O)[O-])cc2c1C(=O)N(C)S2=O (stereo not drawn) | -6 | 2 | 30* | -15 | 96 | 1
COc1ccc(NC2CCCN(C(=O)CCc3cn[nH]c3)C2)cc1 (stereo not drawn) | -8 | -7 | 1 | 99* | 95 | 0
Oc1ccc(NCc2cccs2)cc1 | 3 | 6 | 1 | 96* | 92 | 4
CSc1nn2c(C(F)(F)F)cc(C(F)(F)F)nc2c1C(=O)O | -1 | 9 | -16 | . | 103 | 3
Cc1cc(C(F)(F)F)nc(SCC(=O)NC2CC3CCC2C3)n1 (stereo not drawn) | -9 | 3 | 0 | -3 | 99 | -2
Cc1ccc(-c2ccc(C(=O)NCc3ccccc3)o2)c2ccccc12 | -9 | -2 | -13 | . | . | -2
Cc1ccc(/C=N/NC(=O)Cc2c[nH]c3ccccc23)c(C)c1 | 0 | 13 | -4 | . | 105 | -1
CC(Sc1nnc(-c2ccc(C(C)(C)C)cc2)n1C)C(N)=O (stereo not drawn) | -2 | 24* | 2 | -1 | 116 | 2
CC(NO)/C(=N\O)c1cccs1 (stereo not drawn) | -4 | 4 | 0 | 7 | 106 | -4
O=C(CCN1C(=O)/C(=C\c2ccccc2Cl)SC1=S)Nc1cccnc1 | -7 | 2 | 22 | 1 | 100 | -4
O=C(CSCc1ccc(F)cc1)N1CCN(c2ccc(F)cc2)CC1 | 0 | 2 | 1 | 98* | 91 | 4
O=C(CSc1ccc2ccccc2n1)N/N=C/c1ccc(O)cc1 | 7 | 8 | -1 | 99* | 104 | 3
CC(C)(C)S(=O)(=O)/C(C#N)=N/Nc1ccc(Cl)cc1 | 0 | -5 | 6 | 99* | 96 | 0
CCOc1ccccc1CNC(=O)CCNS(=O)(=O)c1ccc2[nH]c(=O)oc2c1 | -5 | 7 | -7 | -4 | 103 | 0
CSc1ccccc1OCc1cc(C(=O)NCc2ccc(C)s2)no1 | 0 | 19 | 2 | -16 | 101 | 2
C=CCn1c(C)cc(C(=O)CSc2nc3ccccc3o2)c1C | 1 | -8 | 14 | 57 | 96 | 2
